# Measured values as given in the supplement of paper PMC8728848.
# This is one part of a sample in which the strongest signals are shown more often than they occur.
# How the values were obtained:
# Experiment in all cases: glycan array binding signal (z-score within array); higher = stronger binding
# Conditions in all cases: glycan notation: IUPAC condensed, linker removed
# [1] = target: GlcA3S(b1-3)Gal(b1-4)GlcNAc(b1-2)Man
# Procedure, shortened: (§1)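 From the Consortium for Functional Glycomics database, 3228 arrays were curated, keeping only those whose protein sequence was available. Binding is given as a within-array Z-score averaged across arrays sharing a protein sequence and across linkers. Negative Z-scores can be read as non-binding.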
# [2] = target: GlcNAc(a1-4)Gal(b1-4)GlcNAc
# Procedure, shortened: as §1
# [3] = target: GlcNAc(b1-2)Man(a1-3)[GlcNAc(b1-4)][GlcNAc(b1-2)Man(a1-6)]Man(b1-4)GlcNAc(b1-4)GlcNAc
# Procedure, shortened: as §1
# [4] = target: GlcNAc(b1-2)[GlcNAc(b1-4)]Man(a1-3)[GlcNAc(b1-4)][GlcNAc(b1-2)Man(a1-6)]Man(b1-4)GlcNAc(b1-4)GlcNAc
# Procedure, shortened: as §1
# GlcNAc(b1-3)Fuc = target: GlcNAc(b1-3)Fuc
# Procedure, shortened: as §1
# [5] = target: GlcNAc(b1-3)Gal(b1-3)GalNAc
# Procedure, shortened: as §1
# [6] = target: GlcNAc(b1-3)Gal(b1-4)GlcNAc(b1-2)[GlcNAc(b1-3)Gal(b1-4)GlcNAc(b1-6)]Man(a1-6)[GlcNAc(b1-3)Gal(b1-4)GlcNAc(b1-2)Man(a1-3)]Man(b1-4)GlcNAc(b1-4)GlcNAc
# Procedure, shortened: as §1
# [7] = target: GlcNAc(b1-3)Gal(b1-4)GlcNAc(b1-3)Gal(b1-4)GlcNAc(b1-2)Man(a1-3)[GlcNAc(b1-3)Gal(b1-4)GlcNAc(b1-3)Gal(b1-4)GlcNAc(b1-2)Man(a1-6)]Man(b1-4)GlcNAc(b1-4)GlcNAc
# Procedure, shortened: as §1
# [8] = target: GlcNAc(b1-3)Gal(b1-4)GlcNAc(b1-3)Gal(b1-4)GlcNAc(b1-3)Gal(b1-4)GlcNAc(b1-2)[GlcNAc(b1-3)Gal(b1-4)GlcNAc(b1-3)Gal(b1-4)GlcNAc(b1-3)Gal(b1-4)GlcNAc(b1-6)]Man(a1-6)[GlcNAc(b1-3)Gal(b1-4)GlcNAc(b1-3)Gal(b1-4)GlcNAc(b1-3)Gal(b1-4)GlcNAc(b1-2)Man(a1-3)]Man(b1-4)GlcNAc(b1-4)[Fuc(a1-6)]GlcNAc
# Procedure, shortened: as §1
# GlcNAc(b1-3)GalNAc = target: GlcNAc(b1-3)GalNAc
# Procedure, shortened: as §1
# [9] = target: GlcNAc(b1-4)GlcNAc(b1-4)GlcNAc
# Procedure, shortened: as §1
# GlcNAc(b1-6)GalNAc = target: GlcNAc(b1-6)GalNAc
# Procedure, shortened: as §1
# Kdn(a2-3)Gal(b1-4)GlcNAc = target: Kdn(a2-3)Gal(b1-4)GlcNAc
# Procedure, shortened: as §1
# [10] = target: Man(a1-2)Man(a1-2)Man(a1-3)Man
# Procedure, shortened: as §1
# Man(a1-3)[Man(a1-6)]Man = target: Man(a1-3)[Man(a1-6)]Man
# Procedure, shortened: as §1
# [11] = target: Man(a1-3)[Man(a1-6)]Man(b1-4)GlcNAc(b1-4)[Fuc(a1-6)]GlcNAc
# Procedure, shortened: as §1
# [12] = target: Neu5Ac(a2-3)Gal(b1-3)GlcNAc(b1-2)Man(a1-3)[GlcNAc(b1-4)][Neu5Ac(a2-3)Gal(b1-3)GlcNAc(b1-2)Man(a1-6)]Man(b1-4)GlcNAc(b1-4)GlcNAc
# Procedure, shortened: as §1
# [13] = target: Neu5Ac(a2-3)Gal(b1-4)GlcNAc(b1-3)Gal(b1-4)[Fuc(a1-3)]GlcNAc
# Procedure, shortened: as §1
# [14] = target: Neu5Ac(a2-3)[Neu5Ac(a2-6)]GalNAc
# Procedure, shortened: as §1
# [15] = target: Neu5Ac(a2-6)Gal(b1-4)GlcNAc(b1-2)Man(a1-3)[Man(a1-6)]Man(b1-4)GlcNAc(b1-4)GlcNAc
# Procedure, shortened: as §1
# [16] = target: Neu5Ac(a2-6)Gal(b1-4)GlcNAc(b1-3)Gal(b1-4)GlcNAc
# Procedure, shortened: as §1
# [17] = target: Neu5Ac(a2-6)Gal(b1-4)GlcNAc(b1-3)Gal(b1-4)GlcNAc(b1-3)Gal(b1-4)GlcNAc(b1-2)Man(a1-3)[Neu5Ac(a2-6)Gal(b1-4)GlcNAc(b1-3)Gal(b1-4)GlcNAc(b1-3)Gal(b1-4)GlcNAc(b1-2)Man(a1-6)]GalNAc
# Procedure, shortened: as §1
# [18] = target: Neu5Ac(a2-6)Gal(b1-4)GlcNAc(b1-3)[Neu5Ac(a2-6)Gal(b1-4)GlcNAc(b1-6)]GalNAc
# Procedure, shortened: as §1
# [19] = target: Neu5Ac(a2-6)GlcNAc(b1-4)GlcNAc
# Procedure, shortened: as §1
# [20] = target: Neu5Ac(a2-8)Neu5Ac(a2-8)Neu5Ac(a2-3)[Gal(b1-3)GalNAc(b1-4)]Gal(b1-4)Glc
# Procedure, shortened: as §1
# [21] = target: Neu5Ac(a2-8)Neu5Ac(a2-8)Neu5Ac(a2-3)[GalNAc(b1-4)]Gal(b1-4)Glc
# Procedure, shortened: as §1
# [22] = target: Neu5Gc(a2-3)Gal(b1-4)GlcNAc
# Procedure, shortened: as §1
# [23] = target: Neu5Gc(b2-6)Gal(b1-4)GlcNAc
# Procedure, shortened: as §1
binder,measurement,setting,value
GS13599A-bth-520-23-520 (Bacteroides thetaiotaomicron) (protein) SEDTMDRINKDHDHTTSVASRFILADVITSTAFSNASGDINTYASSYIEYEVGVDNQLYYAEVRENEPSSSSTFNNSWNGIYSSLKNARIIIDQCGEGGRDHGNDVTRGMAEVMAAYNCALIADFFGDAPCSQAALVDEKGSPVYMTPKMDTQQEIYTQIISYLDDAIANLQKEDLADVTEQDFLYAGDADKWLKFAYGLKARYTMRLINRSSNKSADYEKVLDYVSKSFTSADDQAAFDIYDSNNINPFYGFYNSRAGFGASTSLGTKLLAYNDPRANRAFFTPIVDKKRSQVAANDPSLVPAPNGSPDQSTSKYGISAFVYAKTAPTLLMSYHELMFLKAEALCRLNRDAEDALKEAVVAGLLNAENSISIAIKELGSGLNTNSSEVITETSAGKYFDDVVKAKYAANPLQETMIQKYLAMWGASGEATETYNDFRRMKGLNENFITLTNPNNSSKFPLRYPYGNSDTAANPEVKAAYGNGDYVYSEPVWWAGGSR,glycan array binding signal (z-score),[1],-0.448
same,glycan array binding signal (z-score),[2],-0.237
same,glycan array binding signal (z-score),[3],2.52
same,glycan array binding signal (z-score),[4],-1.27
same,glycan array binding signal (z-score),GlcNAc(b1-3)Fuc,-0.118
same,glycan array binding signal (z-score),[5],1.12
same,glycan array binding signal (z-score),[6],1.84
same,glycan array binding signal (z-score),[7],1.66
same,glycan array binding signal (z-score),[8],0.815
same,glycan array binding signal (z-score),GlcNAc(b1-3)GalNAc,-0.348
same,glycan array binding signal (z-score),[9],-0.942
same,glycan array binding signal (z-score),GlcNAc(b1-6)GalNAc,-0.798
same,glycan array binding signal (z-score),Kdn(a2-3)Gal(b1-4)GlcNAc,0.096
same,glycan array binding signal (z-score),[10],0.245
same,glycan array binding signal (z-score),Man(a1-3)[Man(a1-6)]Man,0.71
same,glycan array binding signal (z-score),[11],0.777
same,glycan array binding signal (z-score),[12],0.566
same,glycan array binding signal (z-score),[13],-0.897
same,glycan array binding signal (z-score),[14],-0.336
same,glycan array binding signal (z-score),[15],0.864
same,glycan array binding signal (z-score),[16],-1.27
same,glycan array binding signal (z-score),[17],2.37
same,glycan array binding signal (z-score),[18],0.2
same,glycan array binding signal (z-score),[19],0.611
same,glycan array binding signal (z-score),[20],1.71
same,glycan array binding signal (z-score),[21],-1.68
same,glycan array binding signal (z-score),[22],-0.966
same,glycan array binding signal (z-score),[23],-0.127
